Measured values from PubChem BioAssay AID1566 (Sanford-Burnham Center for Chemical Genomics, 2009).
Among all 290,000 compounds or so, about 1,800 (0.62%) were called active. No stated cut-off is given here; in the data, active means inhibition above about 50%; inactive means the rest. The entries come from a sample that favours actives as a whole.

Test: inhibition of NOD2-driven NF-kB reporter – cell-based, luminescence, uHTS, HEK293 (AID 1566)
Details: HEK293 NOD2/NF-kB luciferase reporter, at 4 µM, active compounds read high

SMILES	inhibition
CCCCn1c(=O)c(C(=O)Nc2ccccc2N)c(O)c2ccccc21	2.4% (inactive)
Cc1ccsc1-c1nc(CSCC(=O)N2CCC3(CC2)OCCO3)c(C)o1	11.3% (inactive)
COc1ccc(-c2nc(CSCC(=O)N3CCC4(CC3)OCCO4)c(C)o2)cc1OC	-11.2% (inactive)
Cn1ncnc2c(=O)n(C)c(=O)nc1-2	45.4% (inactive)
Cc1c(C(=O)N2CCC3(CC2)OCCO3)oc2ccc(S(=O)(=O)N3CCOCC3)cc12	9.5% (inactive)
CCOc1ccc(N=Cc2c(O)n(Cc3ccccc3)c(=S)[nH]c2=O)cc1	8.4% (inactive)
Clc1ccccc1NC1=NCCCS1	-11.5% (inactive)
O=C(NCc1cccnc1)Nc1ccc([N+](=O)[O-])cc1	-1.2% (inactive)
CC(C)CNP(=S)(c1ccccc1)C(C)(C)C (configuration not stated)	10.7% (inactive)
CC12CC[C@H]3[C@@H](CCC4(O)C[C@H](O)CCC34/C=N/NC(=O)c3ccc(O)cc3)C1(O)CCC2C1=CC(=O)OC1 (some centres not stated)	9.1% (inactive)
C[C@H]1[C@H](OC(=O)CCC(=O)NCc2ccc(C(=O)O)cc2)O[C@@H]2O[C@@]3(C)CC[C@H]4[C@H](C)CC[C@@H]1C24OO3	26.4% (inactive)
COc1ccc(C(=O)N/N=C/C23CC[C@@H](O)CC2(O)CC[C@@H]2[C@@H]3CCC3(C)C(C4=CC(=O)OC4)CCC23O)cc1 (some centres not stated)	27.3% (inactive)
CCOc1ccc(N2C(=O)NC(=O)/C(=C/c3cnc(SC)nc3)C2=O)cc1	3% (inactive)
COc1cc2c(cc1OC)C(C(=O)N(C)C1CCCCC1)C1CCCCN1C2=O (configuration not stated)	9.9% (inactive)
O=c1[nH]c(=O)n(CCC2=CCCCC2)c(O)c1/C=N/Nc1ccccc1	15.6% (inactive)
CCCCNS(=O)(=O)c1ccc(OCC(=O)N2CCN(Cc3ccc4c(c3)OCO4)CC2)cc1	51.1% (active)
CCCCn1c(O)c(C(C)=NCCN2CCOCC2)c(=O)[nH]c1=O	2.3% (inactive)
N=C1C(c2ccccc2)=C(O)CN1Cc1ccco1	8.2% (inactive)
O=C(Cn1cc(C(=O)c2ccccc2F)c2ccccc21)NC1CC1	13.6% (inactive)
Cn1cccc1CN1CCN(C(=O)COc2ccccc2)CC1	16.7% (inactive)
CN(C)C(=O)Oc1ccc2c(c1)O/C(=C\c1ccc(Cl)cc1)C2=O	-16.2% (inactive)
CC12CC[C@H]3[C@@H](CCC4(O)C[C@H](O)CCC34/C=N/NC(=O)c3ccccc3Cl)C1(O)CCC2C1=CC(=O)OC1 (some centres not stated)	25.4% (inactive)
CC1(c2ccc(Cl)cc2Cl)OCC(Cn2cncn2)O1 (configuration not stated)	60.3% (active)
CCCNS(=O)(=O)c1ccc(OCC(=O)N2CCN(Cc3ccc4c(c3)OCO4)CC2)cc1	20.9% (inactive)
NC(=S)c1cn(C2OC(CO)C(O)C2O)c2ncnc(N)c12 (configuration not stated)	69.1% (active)
Cc1oc(-c2cccs2)nc1CSCC(=O)N1CCC2(CC1)OCCO2	57.1% (active)
O=c1cc(CN2CCNCC2)nc2sccn12	8.2% (inactive)
